Measurements published in PubChem BioAssay (Tox21).
Records with an inconclusive call do not appear. The source made the active and inactive calls. Unless noted, calls follow the shape of the dose curve; as a rule, active = well fitted curve in the direction sought with a large enough effect in the repeat runs; inconclusive = weak or mixed curves; inactive = no such curve, though single readings can be large; an effect the other way counts as inactive or inconclusive.

Columns and labels:
[1] = qHTS assay to identify small molecule antagonists of the retinoid acid receptor (RAR) signaling pathway - cell viability counter screen (AID 1159551); also: nearly all actives have a fitted effect of over 35% in size
Outline: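 In this counter screen, the RARE-luciferase line C3RL4 was exposed for 6 h at 37 C and 5% CO2 to compounds with retinol at 1 uM final. Cellular ATP, read by luminescence, served as the viability measure.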

[2] = qHTS assay to identify small molecule antagonists of the estrogen related receptor (ERR) signaling pathway from Tox21 library - cell viability counter screen (AID 1224834); also: nearly all actives have a fitted effect of over 30% in size; also: potency is read from the fitted curve at half-maximal effect
Outline: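 Counter screen run in ERR cells (2,000 cells/well): cells pre-incubated 6 h, then treated with compounds for 17.5 h at 37 C. Fluorescence was read 30 min after CellTiter-Fluor addition.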

[3] = qHTS assay to identify small molecule agonists of the constitutive androstane receptor (CAR) signaling pathway - cell viability counter screen (AID 1224836); also: series mostly up to about 92 µM; nearly all actives have a fitted effect of over 45% in size
Outline: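 HepG2-CYP2B6-hCAR, 2500 cells/well, 4 h pre-incubation; cpd 15 conc + PK11195 0.75 uM final; 23 h, 37 C/5% CO2; CellTiter-Fluor, fluorescence.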

[4] = qHTS assay to identify small molecule antagonists of the constitutive androstane receptor (CAR) signaling pathway - cell viability counter screen (AID 1224837); also: series mostly up to about 92 µM; nearly all actives have a fitted effect of over 45% in size
Outline: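 CITCO at 50 nM final was added alongside compounds (15 concentrations) to double-stable hCAR/CYP2B6-2.2kb HepG2 cells. Following 23 hr at 37 C, cell viability was quantified by CellTiter-Fluor fluorescence intensity.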

[5] = target: Nuclear receptor subfamily 1 group I member 3 (Homo sapiens) (UniProt Q14994); test: qHTS assay to identify small molecule antagonists of the constitutive androstane receptor (CAR) signaling pathway (AID 1224838); also: nearly all actives have a fitted effect of over 40% in size
Sequence of Nuclear receptor subfamily 1 group I member 3 (Homo sapiens) (Q14994 whole entry, looked up): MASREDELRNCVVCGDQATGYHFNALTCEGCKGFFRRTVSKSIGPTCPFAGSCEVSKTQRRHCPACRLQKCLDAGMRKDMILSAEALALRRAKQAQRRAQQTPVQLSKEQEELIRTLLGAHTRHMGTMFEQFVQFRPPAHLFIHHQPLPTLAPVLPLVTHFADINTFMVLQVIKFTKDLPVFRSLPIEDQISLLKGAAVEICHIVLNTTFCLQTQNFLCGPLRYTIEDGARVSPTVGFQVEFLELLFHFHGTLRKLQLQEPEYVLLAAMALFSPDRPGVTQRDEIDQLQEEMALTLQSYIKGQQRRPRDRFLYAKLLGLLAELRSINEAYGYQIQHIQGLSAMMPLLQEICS
Outline: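 Inhibition of CITCO-driven (50 nM final) CYP2B6 reporter expression is measured in HepG2 cells stably carrying hCAR. Fifteen compound concentrations are applied for 24 h at 37 C, followed by luciferase luminescence.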

[6] = target: Nuclear receptor subfamily 1 group I member 3 (Homo sapiens) (UniProt Q14994); test: qHTS assay to identify small molecule agonists of the constitutive androstane receptor (CAR) signaling pathway (AID 1224839); also: series mostly up to about 92 µM; nearly all actives have a fitted effect of over 15% in size
Outline: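 HepG2-CYP2B6-hCAR cells, 2500/well, 4 h pre-incubation; compounds 15 conc.; PK11195 0.75 uM final; 24 h, 37 C/5% CO2; ONE-Glo luciferase read.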

[7] = qHTS assay to identify small molecule antagonists of the estrogen related receptor signaling pathway with the pleiotropic PPARgamma coactivator (PGC) from Tox21 10K library - cell viability counter screen (AID 1224840; active = well fitted cell-killing curve with a large enough effect in the repeat runs, not every such curve was filed as active; also: nearly all actives have a fitted effect of over 40% in size)
Outline: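 Readout: fluorescence intensity from CellTiter-Fluor after 30 min at 37 C/5% CO2. Preceded by 17.5 h treatment of PGC/ERR cells with DMSO-dissolved compounds, added 6 h post-seeding.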

[8] = target: Thyrotropin receptor (Homo sapiens) (UniProt P16473); test: qHTS assay to identify small molecule agonists of the thyroid stimulating hormone receptor (TSHR) signaling pathway (AID 1224843; calls by dose curve; also: nearly all actives have a fitted effect of over 45% in size; also: potency is read from the fitted curve at half-maximal effect)
Sequence of Thyrotropin receptor (Homo sapiens) (P16473 whole entry, looked up): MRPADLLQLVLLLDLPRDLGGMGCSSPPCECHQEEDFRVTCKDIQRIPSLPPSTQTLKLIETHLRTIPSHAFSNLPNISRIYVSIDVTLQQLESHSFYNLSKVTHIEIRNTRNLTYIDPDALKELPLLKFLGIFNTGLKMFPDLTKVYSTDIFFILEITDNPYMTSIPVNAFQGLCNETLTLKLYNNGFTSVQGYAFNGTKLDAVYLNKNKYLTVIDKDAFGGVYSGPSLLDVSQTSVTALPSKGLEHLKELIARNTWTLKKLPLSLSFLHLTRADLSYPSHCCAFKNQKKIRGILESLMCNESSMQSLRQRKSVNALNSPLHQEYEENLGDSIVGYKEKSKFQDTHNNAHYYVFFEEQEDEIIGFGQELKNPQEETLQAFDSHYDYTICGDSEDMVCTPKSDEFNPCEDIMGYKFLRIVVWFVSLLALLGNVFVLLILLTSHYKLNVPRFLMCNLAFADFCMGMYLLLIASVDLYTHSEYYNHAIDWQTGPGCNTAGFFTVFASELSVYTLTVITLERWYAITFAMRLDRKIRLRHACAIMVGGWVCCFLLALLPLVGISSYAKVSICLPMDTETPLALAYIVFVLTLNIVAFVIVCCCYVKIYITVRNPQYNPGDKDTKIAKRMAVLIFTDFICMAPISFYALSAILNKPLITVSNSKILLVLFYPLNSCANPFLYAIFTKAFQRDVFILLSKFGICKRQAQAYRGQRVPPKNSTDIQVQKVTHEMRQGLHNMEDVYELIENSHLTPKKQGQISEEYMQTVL
Outline: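 Compounds are titrated over 15 concentrations, in triplicate, onto TSHR-HEK293 cells seeded at 800/well. Plates sit 30 min at room temperature before cAMP-d2 and anti-cAMP cryptate are added; signal is read after a further hour.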

[9] = qHTS assay to identify small molecule agonists of the hypoxia (HIF-1) signaling pathway - cell viability counter screen (AID 1224844; calls by dose curve; also: nearly all actives have a fitted effect of over 50% in size; also: potency is read from the fitted curve at half-maximal effect)
Outline: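 In this counter screen, HRE-bla ME-180 cell viability after 17 hrs of compound exposure at 37C was read by CellTiter-Glo luminescence, multiplexed with the beta-lactamase reporter measurement.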

[10] = qHTS assay to identify small molecule agonists of H2AX (AID 1224845; active = well fitted activation curve with a large enough effect in the signal ratio in the repeat runs, not every such curve was filed as active; the % refers to the signal ratio)
Outline: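 Wild-type CHO-K1 cells plated overnight, then exposed 3 hr at 37C to compounds at 15 concentrations (0.76% DMSO). Lysed, then HTRF anti-pH2AX(S139)-cryptate/anti-H2AX-d2 detection after 24 hr at room temperature; emissions 665 and 620 nm.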

[11] = target: Luciferin 4-monooxygenase (Photinus pyralis) (UniProt P08659); test: qHTS assay to identify small molecule inhibitors of firefly luciferase (AID 1224835); also: series mostly up to about 120 µM; nearly all actives have a fitted effect of over 25% in size
Sequence of Luciferin 4-monooxygenase (Photinus pyralis) (P08659 whole entry, looked up): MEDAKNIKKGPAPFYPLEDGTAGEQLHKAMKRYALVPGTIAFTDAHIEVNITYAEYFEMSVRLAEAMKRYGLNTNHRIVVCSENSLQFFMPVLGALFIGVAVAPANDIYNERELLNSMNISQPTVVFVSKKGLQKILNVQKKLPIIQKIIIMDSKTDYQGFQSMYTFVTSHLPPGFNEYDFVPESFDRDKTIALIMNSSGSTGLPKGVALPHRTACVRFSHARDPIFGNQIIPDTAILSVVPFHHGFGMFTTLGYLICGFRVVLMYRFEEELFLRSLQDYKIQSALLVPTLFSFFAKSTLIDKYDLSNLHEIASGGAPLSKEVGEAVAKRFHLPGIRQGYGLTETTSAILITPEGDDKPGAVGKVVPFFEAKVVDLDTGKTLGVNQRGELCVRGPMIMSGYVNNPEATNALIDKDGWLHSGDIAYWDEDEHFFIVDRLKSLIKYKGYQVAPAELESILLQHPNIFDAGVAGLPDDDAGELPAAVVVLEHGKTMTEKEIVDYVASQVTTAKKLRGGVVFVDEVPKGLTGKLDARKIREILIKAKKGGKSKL
Outline: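 Quantitative HTS format; KM concentrations of both substrates. Purified P. pyralis FLuc activity quantified from luminescence images.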

[12] = qHTS assay to identify small molecule antagonists of the estrogen related receptor signaling pathway with the pleiotropic PPARgamma coactivator (PGC) from Tox21 10K library (AID 1224841; call rule not given here; also: series mostly up to about 92 µM; actives are mostly falling curves and most rising ones were filed inactive; nearly all actives have a fitted effect of over 50% in size)
Outline: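 One-Glo luminescence, measured after half an hour at room temperature, quantified reporter output of PGC/ERR cells. These had been plated at 2,000 per well, incubated 6 h, dosed with compounds in DMSO, then kept 18 h at 37 C.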

[13] = qHTS assay to identify small molecule agonists of the estrogen related receptor signaling pathway with the pleiotropic PPARgamma coactivator (PGC) from Tox21 10K library (AID 1224842); also: nearly all actives have a fitted effect of over 15% in size
Outline: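 PGC/ERR reporter cells (NTP line) were seeded 2,000 per well, rested 6 h at 37 C/5% CO2, then pin-dosed with compounds in DMSO for 18 h at 37 C; luciferase read by One-Glo luminescence after 30 min at room temperature.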

[14] = qHTS assay to identify small molecule antagonists of the retinoic acid receptor (RAR) signaling pathway (AID 1159552; also: nearly all actives have a fitted effect of over 50% in size)
Outline: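 Cells of the C3RL4 line were seeded, incubated overnight, then dosed with compounds in DMSO followed immediately by retinol (1 uM final). Six hours later luciferase detection reagent went in; signal was measured after 30 min at RT.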

[15] = qHTS assay to identify small molecule agonists of the retinoic acid receptor (RAR) signaling pathway (AID 1159553)
Outline: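 In this cell-based screen, 1,000 C3RL4 cells per well were cultured overnight, dosed with test chemicals in DMSO for 6 hr, and assessed for RARE luciferase luminescence.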

[16] = qHTS assay to identify small molecule antagonists of the estrogen related receptor (ERR) signaling pathway - cell viability counter screen (AID 1224818); also: series mostly up to about 46 µM
Outline: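 Viability of ERR cells, CellTiter-Fluor fluorescence; 17.5 h compound exposure at 37 C, DMSO vehicle; 30 min reagent incubation at 37 C/5% CO2.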

[17] = qHTS assay to identify small molecule antagonists of the estrogen related receptor (ERR) signaling pathway (AID 1224819;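 also: luminescence from an ERR-driven luciferase reporter measured with One-Glo reagent; series mostly up to about 46 µM; nearly all actives have a fitted effect of over 50% in size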)
Outline: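 Seed ERR cells 2,000/well; rest 6 h at 37 C/5% CO2; pin compounds in DMSO; incubate 18 h at 37 C; add One-Glo; wait 30 min at room temperature; measure luminescence.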

[18] = qHTS assay to identify small molecule agonists of the estrogen related receptor (ERR) signaling pathway (AID 1224820)
Outline: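 An ERR cell line provided by NTP was seeded at 2,000 cells per well and allowed to settle for 6 h before compounds in DMSO were added. After 18 h at 37 C, luciferase activity was measured by One-Glo luminescence.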

[19] = tested on: estrogen-related receptor alpha (ERRalpha) with PGC-1alpha coactivator, human; test: qHTS assay to identify small molecule antagonists of the estrogen related receptor signaling pathway with the pleiotropic PPARgamma coactivator (PGC) (AID 1224821; calls by dose curve)
Outline: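 A PGC/ERR cell line supplied by NTP is seeded, allowed 6 h at 37 C, and treated with test compounds in DMSO for 18 h. Signal is then measured as luciferase luminescence using One-Glo.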

[20] = qHTS assay to identify small molecule agonists of the estrogen related receptor signaling pathway with the pleiotropic PPARgamma coactivator (PGC) (AID 1224823)
Outline: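 Compounds dissolved in DMSO are added by pin tool to PGC/ERR cells that have settled for 6 h, and incubation continues 18 h at 37 C. Reporter output is measured as One-Glo luminescence.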

Measured: Potency

CCCCCCCCCCCCCCC(=O)O
inactive: [1] | [2] | [3] | [4] | [5] | [6] | [7] | [8] | [9] | [10]

CNCCO
inactive: [1] | [2] | [3] | [4] | [7] | [8] | [9] | [10]

CC(C)(CCC(=O)O)C(=O)O
inactive: [1] | [2] | [3] | [4] | [5] | [6] | [7] | [9] | [10]

CCCCc1nc(Cl)c(CO)n1Cc1ccc(-c2ccccc2-c2nn[nH]n2)cc1
inactive: [1] | [2] | [3] | [4] | [5] | [6] | [7] | [9] | [10]

CCOc1c(N2CCOCC2)cnn(C)c1=O
inactive: [1] | [2] | [11] | [3] | [4] | [7] | [8] | [10]

CC/C=C\CCOC(C)OCC (stereo unspecified)
inactive: [1] | [2] | [3] | [4] | [5] | [6] | [7] | [8] | [9] | [10]

CN(C)CCCN(C)CCCN(C)C
inactive: [1] | [2] | [11] | [3] | [4] | [7] | [8] | [9] | [10]

Cc1ccc(-c2ncc(Cl)cc2-c2ccc(S(C)(=O)=O)cc2)cn1
inactive: [1] | [2] | [3] | [4] | [7] | [8] | [9] | [10]

CCCC(=O)O[C@]1(C(=O)CC)CC[C@H]2[C@@H]3CCC4=CC(=O)CC[C@]4(C)[C@H]3[C@@H](O)C[C@@]21C
active: [9] 19 µM
inactive: [1] | [2] | [11] | [3] | [4] | [7] | [10]

Cc1ccnc(NS(=O)(=O)c2ccc(N)cc2)n1
inactive: [1] | [2] | [11] | [4] | [7] | [12] | [13] | [8] | [9] | [10]

NS(=O)(=O)Cc1noc2ccccc12
not listed: [11] | [14] | [15] | [16] | [17] | [18] | [19] | [20]
inactive: all other assays above

OCCc1ccccn1
inactive: [1] | [2] | [3] | [4] | [5] | [6] | [9] | [10]

C=CC(=O)OCCCl
inactive: [14] | [15] | [2] | [11] | [3] | [4] | [7] | [9] | [10]

CN(C)[C@@H]1C(=O)C(C(=O)NCN2CCCC2)=C(O)[C@@]2(O)C(=O)C3=C(O)c4c(O)cccc4[C@@](C)(O)C3C[C@@H]12 (stereo partly specified)
inactive: [1] | [2] | [3] | [4] | [5] | [6] | [7] | [8] | [9]

O=C(O)CNC(=O)c1ccc(CO)o1
inactive: [1] | [2] | [11] | [3] | [4] | [9] | [10]

Clc1cc(Cl)cc(Cl)c1
inactive: [1] | [2] | [3] | [4] | [5] | [6] | [12] | [13] | [8] | [9] | [10]

N[C@H](C(=O)O)[C@@H](O)c1ccc(O)c(O)c1
inactive: [1] | [2] | [3] | [4] | [7] | [8] | [9]

CC(=O)O[C@@]12CO[C@@H]1C[C@H](O)[C@@]1(C)C(=O)[C@H](O)C3=C(C)[C@@H](OC(=O)[C@H](O)[C@@H](NC(=O)OC(C)(C)C)c4ccccc4)C[C@@](O)([C@@H](OC(=O)c4ccccc4)[C@H]21)C3(C)C
inactive: [1] | [11] | [3] | [7] | [9] | [10]
active: [2] 0.0668 µM

c1ccc(Cc2ccccc2)cc1
inactive: [1] | [2] | [3] | [4] | [9] | [10]

O=[N+]([O-])c1cncn1CCN1CCOCC1
inactive: [1] | [2] | [3] | [4] | [6] | [8] | [9] | [10]

C1CCC2=NCCCN2CC1
inactive: [1] | [2] | [3] | [4] | [5] | [6] | [7] | [8] | [9] | [10]

CC(C)(N)C#N
inactive: [1] | [2] | [3] | [4] | [12] | [13] | [9] | [10]

CC(=O)Oc1cccc(C)c1
not listed: [11] | [14] | [15] | [16] | [17] | [18] | [19] | [20]
inactive: all other assays above

c1coc(CNc2ncnc3nc[nH]c23)c1
inactive: [1] | [2] | [11] | [7] | [8] | [9] | [10]

CNCC(O)c1ccc(O)c(O)c1 (stereo unspecified)
active: [8] 2.98 µM
not listed: [1] | [10] | [13] | [14]
inactive: all other assays above
